Here are results for 65 compounds from the antibiotic and cytotoxicity screens of Wong et al. (2023).

Screen size: about 39,000 compounds; about 3,300 (8.5%) were called active. The entries come from a sample that favours actives as a whole.

The experiment relates to HepG2. Put plainly: cytotoxicity call (relative viability < 0.9). Conditions: 10 µM.
For the compound `C[C@H]1CN([C@@H](C)CO)C(=O)Cc2cc(NC(=O)Cc3ccccc3)ccc2O[C@@H]1CN(C)Cc1ccc(Oc2ccccc2)cc1`, the cytotoxicity call was “inactive”.

For the compound `C[C@H](O)C#Cc1cnc2c(c1)C(=O)N([C@H](C)CO)C[C@H](C)[C@H](CN(C)C(=O)Nc1ccc(C(F)(F)F)cc1)O2`, the cytotoxicity call is “inactive”.

Turning to `Cc1noc(C)c1NC(=O)N(C)C[C@@H]1Oc2ccc(NC(=O)c3ccncc3)cc2CC(=O)N([C@H](C)CO)C[C@@H]1C`, the cytotoxicity call is “inactive”.

Consider `CC(C)=C[C@H]1[C@@H](c2nc3ccc(Br)cc3[nH]2)C1(C)C`, for which the cytotoxicity call is “inactive”.

`C[C@@H]1CN([C@@H](C)CO)C(=O)Cc2cc(NC(=O)Cc3cn(C)c4ccccc34)ccc2O[C@H]1CN(C)C(=O)Nc1ccc(C(F)(F)F)cc1`: the cytotoxicity call was “inactive”.

For `COc1ccc(NC(=O)Nc2ccc3c(c2)CC(=O)N([C@H](C)CO)C[C@@H](C)[C@@H](CN(C)Cc2ccc(C(=O)Nc4ccccc4N)cc2)O3)cc1`, the cytotoxicity call was “active”.

Regarding `C[C@H](CO)N1C[C@H](C)[C@H](CN(C)Cc2ccc(Oc3ccccc3)cc2)Oc2ccc(NC(=O)CCCCCC(=O)Nc3ccccc3N)cc2CC1=O`, the cytotoxicity call is “inactive”.

Consider `C[C@H]1CN([C@@H](C)CO)C(=O)c2cc(NC(=O)CCCCCC(=O)Nc3ccccc3N)ccc2O[C@@H]1CN(C)CC1CCCCC1`, for which the cytotoxicity call is “inactive”.

On to `COCCOC(=O)N1C(=O)[C@@]2(c3cc(C#Cc4ccc(OC)cc4)ccc31)[C@H](c1ccccc1OCCO)N1[C@H](c3ccccc3)[C@H](c3ccccc3)OC(=O)[C@H]1[C@@H]2C(=O)NC[C@H](O)c1ccccc1`, for which the cytotoxicity call is “inactive”.

With `COCC#Cc1ccc([C@H]2[C@@H](CO)N3C(=O)CN(C(=O)c4ccncc4)C[C@@H]23)cc1`, the cytotoxicity call was “inactive”.

Take `C[C@@H]1CN([C@H](C)CO)C(=O)c2cc(C#CC3CCCCC3)cnc2O[C@H]1CN(C)C(=O)c1ccncc1`: the cytotoxicity call was “inactive”.

As for `C[C@@H]1CN([C@@H](C)CO)C(=O)c2cc(NC(=O)Cn3cnnn3)ccc2O[C@H]1CN(C)Cc1ccc2c(c1)OCO2`, the cytotoxicity call is “inactive”.

As to `Cn1nccc1C(=O)NCCN`, the cytotoxicity call is “inactive”.

For `C[C@H](CO)N1C[C@H](C)[C@@H](CN(C)CC2CCCCC2)Oc2ccc(NC(=O)CCN3CCOCC3)cc2CC1=O`, the cytotoxicity call was “inactive”.

Regarding `COc1ccc2c3c(n(c2c1)C)[C@H](CO)N(C[C@]13CN(C1)C(=O)c1ccncc1)C(=O)C1CCCCC1`, the cytotoxicity call is “inactive”.

As for `COC(=O)C1=C(C)NC(C)=C(C(=O)OCCCN2CCC(c3ccccc3)(c3ccccc3)CC2)[C@@H]1c1cccc([N+](=O)[O-])c1`, the cytotoxicity call was “active”.

In the case of `COc1ccc(CN(C)C[C@H]2Oc3ccc(NC(=O)Nc4ccc(C(F)(F)F)cc4)cc3CC(=O)N([C@@H](C)CO)C[C@@H]2C)cc1`, the cytotoxicity call is “active”.

On to `COc1ccc2c3c([nH]c2c1)[C@H](CO)N(C[C@]13CN(CCc2ccccc2)C1)C(=O)CN1CCOCC1`, for which the cytotoxicity call was “inactive”.

Turning to `Cc1noc(C)c1NC(=O)N(C)C[C@@H]1Oc2ccc(NC(=O)c3ccncc3)cc2C(=O)N([C@H](C)CO)C[C@H]1C`, the cytotoxicity call was “inactive”.

With `CC(C)CC#Cc1ccc2c(c1)O[C@H](CN(C)C(=O)c1cccnc1)[C@@H](C)CN([C@@H](C)CO)S2(=O)=O`, the cytotoxicity call was “inactive”.

In the case of `CC(=O)N(O)CCCCNC(=O)CCC(=O)N(O)CCCCCNC(=O)CCC(=O)N(O)CCCCCN`, the cytotoxicity call is “inactive”.

Consider `COc1cccc(-c2cccc(-c3nc(C(=O)NCC(F)(F)F)cc4c3[C@@H](CCO)N([S@](=O)C(C)(C)C)C4)c2)c1`, for which the cytotoxicity call is “inactive”.

As to `N#CCNC(=O)Cc1ccccc1`, the cytotoxicity call is “inactive”.

As for `C[C@H](CO)N1C[C@H](C)[C@@H](CN(C)Cc2ccncc2)Oc2ccc(NC(=O)Nc3ccc(C(F)(F)F)cc3)cc2CC1=O`, the cytotoxicity call is “active”.

In the case of `C[C@@H]1CN([C@H](C)CO)S(=O)(=O)c2ccc(C#CC3(O)CCCC3)cc2O[C@H]1CN(C)C(=O)Nc1ccccc1`, the cytotoxicity call was “inactive”.

In the case of `COc1ccc([Si](C)(C)[C@H]2[C@H](CC(=O)N3Cc4ccccc4C[C@H]3CO)O[C@@]3(C(=O)N(Cc4ccc(N5C(=O)c6cccc7cccc5c67)cc4)c4ccccc43)[C@@H]2C)cc1`, the cytotoxicity call was “inactive”.

As for `C[C@H](CO)N1C[C@H](C)[C@@H](CN(C)Cc2ccc(Oc3ccccc3)cc2)Oc2ccc(NC(=O)Cc3ccccc3)cc2C1=O`, the cytotoxicity call is “inactive”.

Turning to `C[C@H]1CCCCO[C@@H](CN(C)Cc2ccc(C(F)(F)F)cc2)[C@@H](C)CN([C@@H](C)CO)C(=O)c2cc(NC(=O)CCCN(C)C)ccc2O1`, the cytotoxicity call was “inactive”.

Regarding `C[C@@H]1CN([C@@H](C)CO)C(=O)c2cc(NC(=O)Nc3ccc(C(F)(F)F)cc3)ccc2O[C@@H](C)CCCCO[C@H]1CN(C)S(=O)(=O)c1ccccc1`, the cytotoxicity call was “inactive”.

Turning to `C[C@@H]1CN([C@H](C)CO)S(=O)(=O)c2ccc(-c3cccc(C(=O)N(C)C)c3)cc2O[C@@H]1CN(C)C(=O)Cc1ccccn1`, the cytotoxicity call was “inactive”.

As for `CCCNC(=O)N1C[C@H](C)[C@@H](OC)CN(C)C(=O)c2cc(NS(=O)(=O)CC(F)(F)F)ccc2OC[C@H]1C`, the cytotoxicity call was “inactive”.

Turning to `C[C@H](CO)N1C[C@H](C)[C@@H](CN(C)CC2CCCCC2)Oc2c(NC(=O)CCCCCC(=O)Nc3ccccc3N)cccc2C1=O`, the cytotoxicity call was “inactive”.

In the case of `O=C(N[C@H]1CC[C@H](CCn2cc(C3(O)CCCC3)nn2)O[C@@H]1CO)C1CCOCC1`, the cytotoxicity call was “inactive”.

Consider `C[C@@H]1CN([C@H](C)CO)C(=O)Cc2cc(NC(=O)C3CCCCC3)ccc2O[C@@H]1CN(C)Cc1ccc(C(F)(F)F)cc1`, for which the cytotoxicity call was “active”.

As to `NCc1cnc2ccccc2c1`, the cytotoxicity call was “inactive”.

Take `COc1ccc(CN(C)C[C@@H]2OCCCC[C@H](C)Oc3ccc(NC(=O)Nc4ccc(F)cc4)cc3C(=O)N([C@@H](C)CO)C[C@H]2C)cc1`: the cytotoxicity call is “inactive”.

In the case of `COC(=O)c1cccnc1`, the cytotoxicity call was “inactive”.

Consider `C[C@@H]1CN([C@@H](C)CO)C(=O)c2cc(NC(=O)Cc3ccccc3)ccc2O[C@@H]1CN(C)S(=O)(=O)c1cccs1`, for which the cytotoxicity call is “inactive”.

Turning to `CC(C)NC(=O)Nc1cccc2c1O[C@@H](CN(C)Cc1ccc(-c3ccccc3)cc1)[C@@H](C)CN([C@@H](C)CO)C2=O`, the cytotoxicity call is “inactive”.

Turning to `Cc1ccc(S(=O)(=O)N2C[C@H](O)COC[C@H]3O[C@@H](CC(=O)NCc4ccc(Cl)c(Cl)c4)CC[C@@H]32)cc1`, the cytotoxicity call is “active”.

Turning to `C[C@H](CO)N1C[C@H](C)[C@H](CN(C)C(=O)NC2CCCCC2)OCCCC[C@H](C)Oc2ccc(NC(=O)Nc3ccc(F)cc3)cc2C1=O`, the cytotoxicity call is “inactive”.

As to `CCO[C@@H]1OC(C(=O)N2CCN(Cc3ccccc3)CC2)=C[C@H](c2ccc(C(F)(F)F)cc2)[C@H]1CCCOC(=O)NCCCCCC(=O)NO`, the cytotoxicity call is “inactive”.

For `C[C@@H]1CN([C@H](C)CO)C(=O)Cc2cc(NC(=O)NC3CCCCC3)ccc2O[C@@H]1CN(C)Cc1ccc(C(F)(F)F)cc1`, the cytotoxicity call is “inactive”.

For the compound `C[C@@H]1CN([C@@H](C)CO)C(=O)c2cc(-c3ccc(C(=O)N(C)C)cc3)cnc2O[C@@H]1CN(C)C(=O)CN(C)C`, the cytotoxicity call was “inactive”.

Consider `C[C@H]1CN([C@@H](C)CO)C(=O)c2cc(NC(=O)c3ccncc3)ccc2O[C@H]1CN(C)S(=O)(=O)c1cccs1`, for which the cytotoxicity call is “inactive”.

Consider `C[C@H](CO)N1C[C@H](C)[C@H](CN(C)Cc2ccc3c(c2)OCO3)OCCCC[C@H](C)Oc2ccc(NS(=O)(=O)c3ccccc3)cc2C1=O`, for which the cytotoxicity call was “inactive”.

For `C[C@@H]1CCCCO[C@@H](CN(C)C(=O)Nc2cccc3ccccc23)[C@@H](C)CN([C@H](C)CO)C(=O)c2cc(NC(=O)Nc3ccc(C(F)(F)F)cc3)ccc2O1`, the cytotoxicity call is “inactive”.

On to `CCCNC(=O)Nc1ccc2c(c1)C(=O)N(C)C[C@@H](OC)[C@@H](C)CN(C(=O)C1CCOCC1)[C@@H](C)CO2`, for which the cytotoxicity call is “inactive”.

For `COc1cccc2c1C(=O)c1c(O)c3c(c(O)c1C2=O)C[C@](O)(C(=O)CO)C[C@H]3O[C@H]1C[C@@H](N)[C@@H](O)[C@@H](C)O1`, the cytotoxicity call is “active”.

Take `C[C@@H]1CCCCO[C@@H](CN(C)C(=O)Nc2cccc3ccccc23)[C@@H](C)CN([C@H](C)CO)C(=O)c2cc(NS(C)(=O)=O)ccc2O1`: the cytotoxicity call is “inactive”.

In the case of `COC(=O)C[C@@H]1C(=O)NCCN1C(=O)NS(=O)(=O)c1ccc(C)cc1`, the cytotoxicity call was “inactive”.

As to `COC(=O)C1=C2CC[C@H](CO)NC(=O)N[C@@H](Cc3ccccc3)C(=O)NCc3cn(nn3)C[C@H](Cc3ccccc3)NC(=O)c3oc(c(C(=O)OC)c3C(=O)OC)CC[C@H](CO)NC(=O)N[C@@H](Cc3ccccc3)C(=O)NCc3cn(nn3)C[C@H](Cc3ccccc3)NC(=O)C(=C1C(=O)OC)O2`, the cytotoxicity call was “inactive”.

In the case of `C[C@@H]1CCCCO[C@@H](CN(C)C(=O)CCCN(C)C)[C@H](C)CN([C@@H](C)CO)C(=O)c2cc(NS(=O)(=O)c3cn(C)cn3)ccc2O1`, the cytotoxicity call is “inactive”.

`C[C@H]1CN([C@@H](C)CO)S(=O)(=O)c2ccc(C#Cc3ccncc3)cc2O[C@@H]1CN(C)C(=O)C1CCCCC1`: the cytotoxicity call is “active”.

On to `O=C(O)CCN=C1NC(=O)CS1`, for which the cytotoxicity call is “active”.

With `Cc1noc(C)c1NC(=O)Nc1ccc2c(c1)CC(=O)N([C@H](C)CO)C[C@@H](C)[C@@H](CN(C)S(C)(=O)=O)O2`, the cytotoxicity call was “inactive”.

In the case of `CNC[C@@H]1OCCCC[C@H](C)Oc2ccc(NC(=O)Nc3ccc(C(F)(F)F)cc3)cc2C(=O)N([C@H](C)CO)C[C@H]1C`, the cytotoxicity call was “inactive”.

Regarding `COc1cc(C(=O)NC2CCN(C)CC2)ccc1Nc1ncc2c(n1)N(C1CCC(O)CC1)CCC(=O)N2C` (stereo unspecified), the cytotoxicity call was “inactive”.

`C[C@H](CO)N1C[C@H](C)[C@H](CN(C)S(=O)(=O)c2ccc3ccccc3c2)OCc2cn(nn2)CCCC1=O`: the cytotoxicity call is “inactive”.

Turning to `CCC[C@@H](O)C#Cc1cnc2c(c1)C(=O)N([C@H](C)CO)C[C@H](C)[C@H](CN(C)S(=O)(=O)c1cccc(F)c1)O2`, the cytotoxicity call is “inactive”.

As for `C[C@@H]1CN([C@H](C)CO)C(=O)c2cc(NS(=O)(=O)c3cccs3)ccc2O[C@@H](C)CCCCO[C@H]1CN(C)Cc1ccc(C(F)(F)F)cc1`, the cytotoxicity call is “active”.

`COC(=O)Nc1nc2cc(C(=O)c3ccc(F)cc3)ccc2[nH]1`: the cytotoxicity call is “active”.

As for `C[C@H]1CCCCO[C@H](CN(C)C(=O)Nc2cccc3ccccc23)[C@@H](C)CN([C@@H](C)CO)C(=O)c2cc(NS(=O)(=O)c3cn(C)cn3)ccc2O1`, the cytotoxicity call is “inactive”.

As to `C[C@@H]1CCCCO[C@H](CN(C)Cc2ccc(Cl)c(Cl)c2)[C@@H](C)CN([C@@H](C)CO)C(=O)c2cc(NC(=O)Nc3ccccc3)ccc2O1`, the cytotoxicity call is “inactive”.

Regarding `C[C@@H]1CN([C@@H](C)CO)C(=O)Cc2cc(NC(=O)Nc3ccc(C(F)(F)F)cc3)ccc2O[C@@H]1CN(C)S(=O)(=O)c1ccc(Cl)cc1`, the cytotoxicity call was “active”.
